PHOSPHO1 inh: PubChem AID 1565; Phosphoethanolamine/phosphocholine phosphatase (Homo sapiens), Q8TCT1; recombinant PHOSPHO1, absorbance phosphatase assay; inhibition, % at 13.3 µM; 1.1% of 290,000 active; in the data active means inhibition above about 60%
eIF4H inh: human eIF4H binding inhibitors, primary screen, translation initiation inhibitor project, biochemical, uHTS, fluorescence polarization; Eukaryotic translation initiation factor 4H (Homo sapiens), Q15056; eIF4H fluorescence polarization binding assay; inhibition, % at 35 µM; 0.94% of 290,000 active; AID 2012, 2009;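 further: calls also rest on retests at 20 µM and on dose response follow-up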
A3A deaminase: APOBEC3A ssDNA deaminase inhibitors, primary screen, selectivity assay for APOBEC3G inhibitor project, biochemical, FAM/TAMRA oligo cleavage fluorescence; recombinant A3A, FAM/TAMRA ssDNA deamination fluorescence; inhibition, % at 20 µM; 0.41% of 330,000 active; DNA dC->dU-editing enzyme APOBEC-3A (Homo sapiens), P31941;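 active means at least 40% inhibition at 20 µM here, with at most 30% in a related deaminase screen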;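 further: plate controls were A3A with DMSO for no effect and wells lacking A3A enzyme for full effect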
PABP1 MLLE inh: inhibitors of PABP1 MLLE–PAM2 peptide binding, primary screen, biochemical, fluorescence polarization, FITC-PAM2, GST-MLLE; inhibition, % at 20 µM; AID 588489, 2011; 0.36% of 360,000 active; in the data active means inhibition above about 35%, passing the limit was not always enough;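 further: plate controls were DMSO wells with GST-MLLE for no effect and wells lacking GST-MLLE protein for full effect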
PABP polyA inh: PABP poly(A) RNA binding inhibitors, primary screen, biochemical, fluorescence polarization, uHTS; calls only at 35 µM; 1% of 290,000 active;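 further: calls also rest on retests at 20 µM and on dose response follow-up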
APOBEC3G inh: APOBEC3G DNA deaminase inhibitors, primary screen, biochemical, fluorescence, single-stranded DNA substrate, uHTS; recombinant A3G, ssDNA deamination FAM/TAMRA fluorescence; DNA dC->dU-editing enzyme APOBEC-3G (Homo sapiens), Q9HC16; 0.28% of 330,000 active; inhibition, % at 20 µM;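 active means inhibition of at least 40% at 20 µM, with no more than 30% in the related APOBEC3A deaminase screen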;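 further: plate controls were DMSO wells with A3G for no effect and wells lacking A3G enzyme for full effect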
Target sequence (Q9HC16 whole entry, looked up): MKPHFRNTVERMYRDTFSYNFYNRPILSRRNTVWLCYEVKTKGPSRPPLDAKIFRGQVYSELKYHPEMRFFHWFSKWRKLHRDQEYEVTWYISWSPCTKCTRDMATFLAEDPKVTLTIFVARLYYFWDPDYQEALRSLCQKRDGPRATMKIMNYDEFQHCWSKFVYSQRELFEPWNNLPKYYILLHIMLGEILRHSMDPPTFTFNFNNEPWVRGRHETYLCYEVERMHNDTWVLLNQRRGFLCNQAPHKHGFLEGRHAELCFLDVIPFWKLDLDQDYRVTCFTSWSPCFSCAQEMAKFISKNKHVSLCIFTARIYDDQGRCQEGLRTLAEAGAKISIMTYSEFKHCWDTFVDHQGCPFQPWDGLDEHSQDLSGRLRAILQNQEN
* marks the source's active call; other numbers are inactive results; i = inactive; / = no result given; + = active, no number. This is a sample that favours compounds with a hit; in the whole collection about 2.6% have one here. Unless noted, how the calls were made is not given here.

SMILES	PHOSPHO1 inh	eIF4H inh	A3A deaminase	PABP1 MLLE inh	PABP polyA inh	APOBEC3G inh
COc1ccc(NC(=O)c2ccc(CNc3c(N4CCCC4)c(=O)c3=O)cc2)cc1Cl	66*	-11	3	0	i	-3
CCOc1ccc(NC(=O)CN(C)C(=O)c2cc(-c3ccncc3)nc3ccccc23)cc1OCC	/	/	1	4	/	-11
N#Cc1ccc(S(=O)(=O)Nc2ccccc2N2CCOCC2)cc1	/	/	-4	11	/	-8
N#CCC(=O)Nc1ccc(C(=O)NNC(=S)NC2CCCCC2)cc1	/	/	-6	-28	/	-8
Cc1ccc(Cc2c(-c3ccc(F)cc3)nc3c(C)cc(Br)cn23)cc1	/	/	/	-7	/	/
CN1C(=O)c2ccc(NC(=O)C3CC3)cc2C1=O	17	-15	-7	12	i	-4
O=C(Cn1nnc2ccccc21)OCC(=O)c1ccccc1	-6	-1	6	-9	i	0
O=C1N(CN2CCN(Cc3ccccc3)CC2)c2ccccc2C12OCCCO2	16	0	0	1	i	-12
C=CCn1c(NC(=O)c2ccco2)c(S(=O)(=O)c2ccccc2)c2nc3ccccc3nc21	-22	62*	/	/	+	/
CCCCN(C(=O)c1ccc(NC2CC2)c([N+](=O)[O-])c1)c1c(N)n(CCCC)c(=O)[nH]c1=O	/	/	-1	0	/	-12
CC1(N2CCCCC2)C(=O)c2ccccc2C1=O	16	+	-2	10	+	-5
FC(F)(F)c1ccc2c(c1)N1CCCC1CN2 (stereo unspecified)	-3	18	1	-48	i	-1
O=C(CCN1C(=O)/C(=C/c2ccco2)SC1=S)Nc1ccc(O)cc1C(=O)O	44	101*	78	11	+	42
N#CCCN(Cc1ccccc1)C(CCc1ccccc1)C(=O)NC1CCCCC1 (stereo unspecified)	/	/	/	-9	/	/
COCCCN1C(=O)c2ccc(C(=O)OCC(=O)N3CCN(c4ccccc4)CC3)cc2C1=O	/	/	-1	-10	/	-8
Cc1[nH]n(-c2ncc(-c3ccc(Cl)cc3)s2)c(=O)c1C(c1ccc(Cl)cc1)C(C#N)C#N (stereo unspecified)	-32	86	-1	5	+	-1
COC(=O)c1ccc(/C=N/Nc2nc(-c3ccccc3)cs2)cc1	4	-12	-1	10	i	-1
CS(=O)(=O)N(CC(=O)NC1CC1)C1CCCCC1	3	+	-5	6	i	-5
Cc1cc2cc(CNC(=O)c3cccc([N+](=O)[O-])c3)ccc2[nH]1	-14	5	-3	45*	i	-2
COc1ccc(N2CCN(C(=O)CSc3ncccc3-c3nc4ccccc4[nH]3)CC2)cc1	94*	1	-7	-64	i	-8
Cc1noc(C)c1CSc1nnc(-c2ccccc2)n1N	97*	-11	-3	-11	i	3
COCc1cc(=O)[nH]c(=S)[nH]1	-2	1	-3	40*	i	-4
CCN(CC)c1nc2c(c(=O)[nH]c(=O)n2C)n1CCOc1ccccc1	13	0	-3	13	i	-1
O=C1NC(c2ccccc2Br)=N/C1=C\c1ccco1	22	57*	9	4	+	6
Cc1c(C(O)CN2CCN(Cc3ccc4c(c3)OCO4)CC2)c2ccccc2n1C (stereo unspecified)	-21	82*	-2	-4	+	0
SMILES	PHOSPHO1 inh	eIF4H inh	A3A deaminase	PABP1 MLLE inh	PABP polyA inh	APOBEC3G inh
CCO[C@@H]1OC(C(=O)O)=C[C@H](C)[C@H]1CCCO	35	34	-4	-6	+	-8
CCOC(=O)c1cnc(-c2ccccc2)nc1N1CCOCC1	16	-11	-5	-6	i	-7
CCOc1cc(C(=S)N2CCCC2)ccc1O	8	7	-7	28	i	10
O=C1CS/C(=N\N=C\c2ccco2)N1c1ccccc1	2	85*	16	-24	+	5
Cc1c(/C=C2\SC(=Nc3cccc(C(=O)O)c3)NC2=O)c2ccccc2n1C	13	0	32	-174	+	7
COCCN(C(=O)COC(=O)c1cc(C)oc1C)c1c(N)n(Cc2ccccc2)c(=O)[nH]c1=O	/	/	-2	6	/	-8
CCN(CC)c1ccc(N/C(N)=N/c2nc(C(F)(F)F)cc(=O)[nH]2)cc1	-5	+	-6	-5	+	-10
CC(=O)NN1C(=O)/C(=C/c2ccc(Br)o2)SC1=S	87*	47	80	31	i	39
C=CCn1c(SCc2cc(=O)n3ccsc3n2)nnc1C1CCCCC1	24	73*	31	-32	+	32
CCN(CC)c1ccc(NC(=O)Nc2ccccc2)cc1	/	5	-2	8	i	-6
CC(C)(C)C(=O)Cn1nc(Cl)nc1Cl	15	2	5	-8	i	11
CC(/C=C/c1ccco1)=N\NC(=O)CNc1cccc(C)c1	12	95*	4	0	+	2
CCOC(=O)c1ccc(N2C(=O)CC(Sc3nnc(C)s3)C2=O)cc1 (stereo unspecified)	100*	5	-5	15	i	22
O=C(NCCO)c1ccc(Cl)c(Cl)c1	6	1	-2	10	i	-4
COc1ccc(Cl)cc1NC(=O)CN(C)C(=O)CCCNC(=O)c1ccc(Cl)cc1	/	/	-5	-8	/	-9
COc1ccc(Nc2ccc(N3C(=O)CC(C)C3=O)cc2[N+](=O)[O-])cn1 (stereo unspecified)	-18	74	5	40*	+	-9
CCN1CCN(C(=O)CCNC(=O)Cn2cnc3ccccc3c2=O)CC1	6	5	0	6	i	-8
CC(=O)NN1C(=O)/C(=C\c2ccc(Br)o2)SC1=S	-11	95	91	11	i	66
Cc1ccc(C(=O)Oc2coc(CSc3nnc(NC(=O)c4cccs4)s3)cc2=O)cc1	-11	90*	14	6	+	7
CC(C)(C)OC(=O)[C@H](Cc1ccccc1)NC(=O)c1nc[nH]c1C(=O)N1CCNCC1	/	/	-3	4	/	2
